The structures appear in SMILES notation. Results with a measured potency or affinity are listed apart. The source made the active and inactive calls.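 The calls were made as follows: active = signal-lowering compounds whose fitted half-maximal concentration is at or below twice the top tested dose in every run; inconclusive = runs disagree, flat 30 to 70% inhibition, or poor curve fit; inactive = the rest.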

The assay deals with Protein S100-A4 (Homo sapiens) (UniProt P26447). The assay is described as follows: S100A4-myosin IIA binding inhibitor potency, dose response, biochemical, fluorescence polarization, cherry-picked hits (AID 687001). As to conditions: FP, S100A4/TAMRA-myosin IIA peptide binding; series mostly up to 11 µM. In general terms: In fluorescence polarisation assays a small probe gives low polarisation when free and higher when bound to something large.
Protein S100-A4 (Homo sapiens), sequence (P26447 whole entry, looked up): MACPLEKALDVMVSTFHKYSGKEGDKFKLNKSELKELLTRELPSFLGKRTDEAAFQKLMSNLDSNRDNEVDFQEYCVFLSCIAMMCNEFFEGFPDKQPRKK
As for `C#CCNCCS(=O)(=O)N(Cc1ccc(Br)cc1)[C@@H](CC(C)C)C(=O)O`, the outcome was inactive.

On to `CCNC(=O)NC(=O)CSc1cccc(C(F)(F)F)c1`, for which the compound was called inactive.

Take `CSC[C@H]1CN(Cc2cccnc2)C(=O)[C@@H]1CC(=O)Nc1ccc(Br)cc1`: the compound was classed as inactive.

For `Cc1cc2nnc(SCC(=O)NCC(c3ccccc3)N(C)C)n2c2ccccc12` (stereo not drawn), the call was inactive.

With `CCOc1ccc(/C=N/NC(=O)c2ccccc2C)cc1CN1CC2CC(C1)c1cccc(=O)n1C2` (stereo not drawn), the call was inactive.

With `O=C(c1ccccc1)N1CC2(C1)[C@H](c1ccccc1)[C@@H](CO)N2Cc1ccccn1`, the compound was called inactive.

For the compound `Cc1ccc(S(=O)(=O)NCC[C@@H]2CC[C@@H](NC(=O)C3CCOCC3)[C@H](CO)O2)cc1`, the call was inactive.

As to `COc1c(Br)cc([N+](=O)[O-])c(OC)c1C(=O)NC(=O)Nc1c(Cl)cccc1Cl`, the result was inactive.

Regarding `COc1ccc(S(=O)(=O)Nc2ccc3c(c2)C(=O)N([C@@H](C)CO)C[C@@H](C)[C@H](CN(C)C(=O)Nc2ccccc2)OCCCC[C@@H](C)O3)cc1`, the result was inactive.

With `COc1cccc(-c2ccc([C@H]3[C@H](CO)N4CCCCN(CC5CC5)C[C@@H]34)cc2)c1`, the outcome was inactive.

With `C[C@@H]1CN([C@@H](C)CO)C(=O)c2cccc(N(C)C)c2O[C@@H]1CN(C)C(=O)Nc1cccc2ccccc12`, the outcome was inactive.

Turning to `Cc1ccc(S(=O)(=O)N(C)C[C@H]2OCCCC[C@H](C)Oc3ccc(NS(=O)(=O)c4ccccc4)cc3C(=O)N([C@H](C)CO)C[C@@H]2C)cc1`, the call was inactive.

Take `CCN1C(=O)c2ccccc2S(=O)(=O)c2ccc(C(=O)NCC(OC)OC)cc21`: the compound was classed as inactive.

In the case of `O=C(Cc1c(F)cccc1Cl)Nc1ccccn1`, the outcome was inactive.

`CCN1C(=O)[C@H]2[C@@H](c3ccc(-c4ccc5c(c4)OCO5)c(OC)c3)N[C@@](C)(C(=O)OC)[C@H]2C1=O`: the outcome was inactive.

Regarding `S=C(NCCCc1cnc[nH]1)NCCCN(Cc1ccc(Cl)cc1)c1ccc(Br)cn1`, the compound was called inactive.

For `CCCCn1cnc2c(SCc3ccc(Cl)cc3)nc(N)nc21`, the compound was classed as inactive.

As for `COc1ccc(CNC(=O)CN2C(=O)c3ccccc3C2=O)cc1`, the call was inactive.

For `C[C@@H]1CN([C@H](C)CO)C(=O)c2cc(C#CC3CC3)cnc2O[C@@H]1CN(C)S(C)(=O)=O`, the compound was called inactive.

`CN(CC(=O)Nc1cccc(F)c1)C(=O)c1cccc(S(=O)(=O)N2CCN(Cc3ccccc3)CC2)c1`: the outcome was inactive.

With `CCOC(=O)N1CCN(S(=O)(=O)c2ccc(C)c(C(=O)NC3CCCCC3)c2)CC1`, the call was inactive.

Regarding `CO[C@H]1CN(C)C(=O)c2ccc(NC(=O)NC(C)C)cc2OC[C@@H](C)N(C(=O)NC(C)C)C[C@H]1C`, the outcome was inactive.

For `Cc1cc(C(=O)CSc2nc(N)cc(=O)[nH]2)ccc1F`, the outcome was inactive.

Regarding `CC(C)NC(=O)N(C)C[C@H]1Oc2ccc(NS(=O)(=O)c3ccc(F)cc3)cc2C(=O)N([C@H](C)CO)C[C@@H]1C`, the compound was classed as inactive.

For `CN1c2ccc(C#Cc3cccnc3)cc2[C@@H]2[C@@H](CCN2S(=O)(=O)c2ccccc2F)[C@@H]1CO`, the result was inactive.

Consider `COCCCNC(=O)c1ccc2sc([C@@H]3O[C@H](CO)[C@H](O)[C@H](O)[C@H]3O)nc2c1`, for which the result was inactive.

On to `CCCNC(=O)Nc1ccc2c(c1)OC[C@@H](C)N(C(=O)C1CC1)C[C@H](C)[C@@H](OC)CN(C)C2=O`, for which the call was inactive.

As for `COc1ccc(C)cc1NS(=O)(=O)c1ccc2c(c1)N(C)CCO2`, the result was inactive.

Take `C[C@@H]1CN([C@H](C)CO)C(=O)c2c(c3ccccc3n2C)-c2ccccc2CO[C@H]1CN(C)S(=O)(=O)c1ccccc1`: the compound was called inactive.

For the compound `O=C(C[C@@H]1CC[C@@H]2[C@H](COC[C@@H](O)CN2C(=O)c2ccc3c(c2)OCO3)O1)NCCN1CCCC1`, the result was inactive.

`Cc1cccc(Nc2c3c(nc4ccccc24)CCC3)c1`: the call was inactive.

In the case of `CN(C)CC/C=C1/c2ccccc2COc2ccc(CC(=O)O)cc21`, the call was inactive.

Turning to `COCCNC(=O)C[C@@H]1CC[C@H]2[C@@H](COC[C@H](O)CN2Cc2cccc(-c3ccncc3)c2)O1`, the result was inactive.

Consider `C[C@H]1CCCCO[C@H](CN(C)Cc2ccc(C(F)(F)F)cc2)[C@@H](C)CN([C@@H](C)CO)C(=O)c2cc(NC(=O)Nc3ccc4c(c3)OCO4)ccc2O1`, for which the call was inactive.

Turning to `CC(C)Cc1cc(C(=O)NCCCN2CCOCC2)no1`, the outcome was inactive.

For `O=C(NCc1ccncc1)C1CCCN(S(=O)(=O)c2cc(Cl)ccc2Cl)C1` (stereo not drawn), the compound was classed as inactive.

As for `C=C(C)n1c(=O)n(Cc2ccccc2C)c2ccccc21`, the compound was classed as inactive.

`O=S(=O)(NC(=NCc1ccccc1)c1ccccc1)c1ccccc1`: the compound was called inactive.

For the origin of these results see PubChem BioAssay AID687001 (Broad Institute, 2013).
